# High-throughput results from PubChem BioAssay.
# Only some compounds are listed: those with a hit (about 1.8% of all), similar ones and a draw of the others.
# PAD4 inh: inhibitors of human PAD4; Q9UM07; recombinant PAD4, RCA probe fluorescence polarization; inhibition, % at 6.36 µM; 330,000 tested, 0.41% active; AID 485272;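 active = percent inhibition above a cutoff equal to the mean of all tested compounds plus 3 SD, cut at about 15% in these data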;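 note: 0% = PAD4 with RCA probe and DMSO and 100% = probe without PAD4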
# LYPLA2 inh: blocks human lysophospholipase 2, a PME1 counter-screen; O95372; recombinant LYPLA2, FP-Rh probe fluorescence polarization; inhibition, % at 5.9 µM; 320,000 tested, 0.38% active;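 active = inhibition above the screen-wide mean plus 3 SD, limit set per campaign, cut at about 26% in these data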;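 note: 0% = LYPLA2 with DMSO and 100% = wells lacking LYPLA2 enzyme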
# Target sequence (O95372 whole entry, looked up): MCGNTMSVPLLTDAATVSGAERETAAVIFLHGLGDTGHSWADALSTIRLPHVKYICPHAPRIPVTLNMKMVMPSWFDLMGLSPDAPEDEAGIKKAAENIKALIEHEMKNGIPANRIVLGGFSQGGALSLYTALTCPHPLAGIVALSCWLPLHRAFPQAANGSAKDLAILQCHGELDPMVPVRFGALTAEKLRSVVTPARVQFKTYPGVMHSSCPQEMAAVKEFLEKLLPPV
# PME-1 primary: PME-1 (human) inhibition. Q9Y570. recombinant PME-1, FP-Rh probe fluorescence polarization. inhibition, % at 5.9 µM. 320,000 tested, 0.53% active. AID 2130;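 active = inhibition above the campaign mean of all compounds plus 3 SD, cut at about 26% in these data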;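 note: competitive labeling of PME-1 active site by serine hydrolase directed probe; 0% = PME-1 with DMSO and 100% = wells lacking PME-1 enzyme; inhibitors block probe labeling so polarization falls and inhibition rises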
# LYPLA1 counter: blocks human lysophospholipase 1, a PME1 counter-screen; O75608; recombinant LYPLA1, FP-Rh probe fluorescence polarization; inhibition, % at 5.9 µM; 320,000 tested, 0.16% active; AID 2174;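 active = inhibition above the mean of all tested compounds plus 3 SD, set per campaign, cut at about 14% in these data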;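 note: inhibitors block serine hydrolase probe labeling of LYPLA1 so polarization falls; 0% = enzyme with DMSO and 100% = wells lacking LYPLA1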
# GSTO1 inh: counter-screen for RBBP9 inhibitors: inhibitors of human GSTO1 | P78417 | recombinant GSTO1, activity-based probe fluorescence polarization | inhibition, % at 5.96 µM | 300,000 tested, 1.1% active;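 active = inhibition above the campaign mean inhibition plus 3 SD, cut at about 35% in these data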;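 note: 0% = GSTO1-1 with DMSO and 100% = wells lacking GSTO1-1 enzyme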
# Target sequence (P78417 whole entry, looked up): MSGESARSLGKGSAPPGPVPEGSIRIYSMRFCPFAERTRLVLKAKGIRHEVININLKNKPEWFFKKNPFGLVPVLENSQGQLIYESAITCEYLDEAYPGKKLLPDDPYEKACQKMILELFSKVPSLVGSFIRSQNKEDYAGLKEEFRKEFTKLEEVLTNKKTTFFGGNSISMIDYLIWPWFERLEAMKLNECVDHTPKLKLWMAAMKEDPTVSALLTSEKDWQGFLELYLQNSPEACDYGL
# Fam108B counter: blocks mouse Fam108B hydrolase in RBBP9 counter-screen. recombinant Fam108B, FP-Rh probe fluorescence polarization. inhibition, % at 9.51 µM. 300,000 tested, 0.33% active. AID 1947;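 active = inhibition above the screen mean inhibition plus 3 SD, computed separately per campaign, cut at about 18% in these data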;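 note: inhibitors lower polarization as less probe binds the enzyme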
# Fam108b inh conf: confirmation of mouse Fam108b serine hydrolase inhibitors | shares compounds with Fam108B counter | recombinant Fam108b, FP-Rh probe fluorescence polarization | inhibition, % at 9.51 µM | 930 tested, 44% active | AID 1978;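 active = inhibition above a limit from the primary screen, the mean over all compounds plus 3 SD, cut at about 19% in these data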;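 note: 0% = median of active Fam108b wells and 100% = catalytically dead S170A mutant; inhibitors free the probe so polarization falls as inhibition rises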
# Fam108b ABPP HTS: mouse ABHD17B inhibition; AID 588649; recombinant Fam108b, gel-based ABPP, fluorophosphonate probe; shares compounds with Fam108B counter; 260 tested, 44% active; inhibition, % at 20 µM; in the data active = inhibition above about 40%
# * hit, by the source's call; / = no result shown.
SMILES,PAD4 inh,LYPLA2 inh,PME-1 primary,LYPLA1 counter,GSTO1 inh,Fam108B counter,Fam108b inh conf,others
COc1ccc(N(CC(=O)N/N=C/c2ccccc2OC)S(=O)(=O)c2ccccc2)cc1,5,-2,4,-2,-2,-1,/,
CC(=O)C1=C(c2ccccc2)NC(=S)NC1c1cc(Cl)c(OC(C)C)c(Cl)c1 (centres undefined),-6,-11,-10,-11,-10,-11,/,
COc1ccc([N+](=O)[O-])cc1NC(=O)C1C2C=CC(C2)C1C(=O)O (centres undefined),-3,2,-3,-1,21,19*,2,
CC(NC(=O)c1ccco1)C(=O)OCC(=O)c1ccc(Cl)s1 (centres undefined),-1,-3,1,-4,-5,3,/,
NNc1nc2c(-c3ccc(F)cc3)nnn2c2ccccc12,-5,-18,5,-11,-21,26*,9,
CS(=O)(=O)c1ccc(NS(=O)(=O)c2ccc(Cl)c(C(=O)NCc3ccco3)c2)cc1,-4,10,-4,4,/,/,/,
COc1ccc(NC(=O)c2cc3c(-c4ccc(OC)c(OC)c4)nn(C)c3s2)cc1OC,-3,2,17,9,3,46*,-1,
Cc1nn(-c2ccccc2)c(N2CCCC2)c1/C=N/NC(=O)c1cccc(S(=O)(=O)Nc2ccc(Cl)cc2)c1,1,-18,15,-14,-33,22*,-6,
CC(C)CC(=O)NC(=S)Nc1cc(C(F)(F)F)ccc1N1CCOCC1,-2,13,-1,-2,1,3,/,
O=C(Nc1ccc(S(=O)(=O)Nc2nccs2)cc1)c1ccc(=O)[nH]c1,3,0,-19,-4,-150,18*,10,
COc1ccc(C(=O)/C=C/Nc2ccc(S(=O)(=O)Nc3cccc(C(C)=O)c3)cc2)cc1,-6,9,43*,-19,-5,34*,20*,
O=C(Nc1ccc(Cl)cc1)Nc1ccc2c(c1)N1CCN=C1S2,6,-2,20,-12,-3,22*,10,
CCCCC(C(=O)NC1CCCC1)N(C(=O)c1snc(C(N)=O)c1N)c1ccc(C)cc1 (centres undefined),-3,0,-3,-1,1,2,/,
C=CCn1c(SCC(=O)c2ccc(O)c(O)c2)nnc1-c1cccc(C)c1,0,1,1,2,/,/,/,
COc1cc2cc(C(=O)NN=Cc3ccccc3Cl)[nH]c2cc1OC,/,/,/,/,/,/,/,Fam108b ABPP HTS=50*
COc1cccc(OCCn2cc(/C=N/NC(=O)c3ccncc3)c3ccccc32)c1,5,6,25,3,-10,25*,2,
O=C(Nc1ccc2oc(-c3ccncc3)nc2c1)c1ccc2c(c1)OCO2,-3,12,7,6,14,-4,/,
CCOC(=O)C1=C(N)OC2=C(C(=O)CC(C)(C)C2)C1c1cc(CSc2nnnn2C)cs1 (centres undefined),-4,2,4,-1,12,-2,/,
Cc1nnc2ccc(N3CCN(C(=O)c4ccccc4)CC3)nn12,-4,-5,-1,1,0,1,/,
COC(=O)N/N=C/c1cc(N=Nc2ccccc2)ccc1O,3,0,3,-1,5,4,/,
CCN(CC)c1ccc(NC(=O)c2cc3c(OC)cccc3[nH]2)cc1,-2,6,20,-7,-1,21*,3,
O=C(Nc1cccc(Cl)c1)Nc1ccc2c(c1)OCO2,1,11,20,-10,-1,19*,-1,
CCCc1cc(NC(=O)COC(=O)c2ccc(O)cc2O)n(-c2ccccc2)n1,3,/,/,/,/,/,/,
Oc1oc(-c2ccccc2Br)nc1C=Nc1ccccn1,/,/,/,/,/,/,/,Fam108b ABPP HTS=90*
COc1ccc(OC)c(/C=N/NC(=O)CCc2c(C)n[nH]c2C)c1,-4,2,3,1,-2,0,/,
Cc1ccccc1C(=O)N1CCN(c2ccc(NC(=S)NC(=O)c3ccco3)cc2)CC1,2,8,-2,-3,4,3,/,
